Screening data as filed in PubChem BioAssay.
GLD-1 RNA inh – GLD-1/TGE RNA complex disruptors, primary screen, biochemical, fluorescence polarization; Female germline-specific tumor suppressor gld-1 (Caenorhabditis elegans), Q17339; purified GLD-1 + fluorescein TGE RNA; inhibition, % at 5.96 µM; actives 0.44% (n = 320,000);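 active = percent inhibition above a per-plate cutoff, the plate mean of test compounds plus 3 SD, cut at about 30% in these data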;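 note: 0% = DMSO wells with GLD-1 and probe and 100% = wells lacking GLD-1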
BCLXL inh – inhibitors of human Bcl-xL, primary screen, biochemical, fluorescence polarization, HTS. inhibition, % at 10.9 µM. actives 0.7% (n = 320,000). GST-Bcl-xL / FITC-Bim BH3 peptide fluorescence polarization. Bcl-2-like protein 1 (Homo sapiens), Q07817;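 active = inhibition above the mean of all tested compounds plus 3 SD, cutoff set per campaign, cut at about 30% in these data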;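 note: 0% = DMSO wells and 100% = unlabeled Bim-BH3 peptide competitor; inhibitors lower millipolarization by displacing the labeled peptide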
Target sequence (Q07817 whole entry, looked up): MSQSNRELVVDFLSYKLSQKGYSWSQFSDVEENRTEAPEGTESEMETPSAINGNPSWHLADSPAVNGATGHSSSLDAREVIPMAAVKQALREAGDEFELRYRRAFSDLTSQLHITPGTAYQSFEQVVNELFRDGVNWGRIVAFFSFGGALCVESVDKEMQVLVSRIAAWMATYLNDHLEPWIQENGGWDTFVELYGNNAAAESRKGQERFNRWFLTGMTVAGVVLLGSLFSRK
Mcl1-Noxa inh – Mcl-1/Noxa binding inhibitors, primary screen, biochemical, TR-FRET, 1536-well; Induced myeloid leukemia cell differentiation protein Mcl-1 (Homo sapiens), Q07820; TR-FRET Mcl-1/Noxa peptide binding, 2 h; inhibition, % at 21.7 µM; actives 1.5% (n = 220,000); AID 1022, 2008;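 active = compounds that cut the protein-peptide binding signal by more than 50% relative to plate controls in a single-dose test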;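 note: His-tagged Mcl-1 with rhodamine Noxa BH3 peptide and terbium anti-His antibody; 0% = Mcl-1 plus Noxa peptide wells and 100% = peptide-only wells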
Target sequence (Q07820 whole entry, looked up): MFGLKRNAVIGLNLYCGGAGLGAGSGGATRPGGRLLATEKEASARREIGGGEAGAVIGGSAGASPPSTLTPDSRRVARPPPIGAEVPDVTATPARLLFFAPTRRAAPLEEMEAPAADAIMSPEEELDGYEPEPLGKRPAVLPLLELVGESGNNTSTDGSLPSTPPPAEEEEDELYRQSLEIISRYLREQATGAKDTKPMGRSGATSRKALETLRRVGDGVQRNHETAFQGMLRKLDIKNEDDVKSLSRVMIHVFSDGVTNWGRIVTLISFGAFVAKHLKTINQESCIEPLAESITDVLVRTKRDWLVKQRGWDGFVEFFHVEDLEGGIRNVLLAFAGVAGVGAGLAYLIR
Mcl-1 Bim block – inhibitors of Bim peptide binding to Mcl-1, primary screen, biochemical, bead-based flow cytometry, multiplex; Induced myeloid leukemia cell differentiation protein Mcl-1 (Homo sapiens), Q07820; Bim peptide-Mcl-1 binding; inhibition, % at 10 µM; actives 0.1% (n = 190,000); AID 1009, 2008; in the data active = inhibition above about 40%;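 note: 0% = no compound tracer wells and 100% = peptide blocker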
MCL1 BIM primary – inhibitors of MCL1 binding to BIM-BH3, primary screen, biochemical, fluorescence polarization; Induced myeloid leukemia cell differentiation protein Mcl-1 (Homo sapiens), Q07820; GST-MCL1 / FITC-Bim-BH3 fluorescence polarization; inhibition, % at 10.9 µM; actives 0.68% (n = 320,000);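 active = inhibition above the mean inhibition of all tested compounds plus 3 SD, set per campaign, cut at about 40% in these data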;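 note: 0% = DMSO wells and 100% = unlabeled Bim-BH3 peptide control; higher means more loss of mP so more displacement of Bim peptide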
Mcl1 Bid PPI – Mcl-1/Bid binding inhibitors, primary screen, biochemical, TR-FRET, 1536-well | Induced myeloid leukemia cell differentiation protein Mcl-1 (Homo sapiens), Q07820 | TR-FRET Mcl-1/Bid-Dy647 peptide binding | inhibition, % at 21.7 µM | actives 0.97% (n = 220,000);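 active = compounds that cut the binding signal by more than half at the single screening dose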;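 note: His-tagged Mcl-1 with europium anti-His antibody binding Bid BH3 peptide; 0% = Mcl-1 plus peptide wells and 100% = peptide-only wells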
* hit, by the source's call; / = no result given; + = active, no number. Only some compounds are listed: those with a hit (about 2.3% of all), similar ones and a draw of the others.

SMILES	GLD-1 RNA inh	BCLXL inh	Mcl1-Noxa inh	Mcl-1 Bim block	MCL1 BIM primary	Mcl1 Bid PPI
C/C(=N\NC(=O)c1cccc(N/N=C(\C)c2ccco2)c1)c1ccco1	/	/	83.8*	3.0	/	-40.5
COc1ccc(C(C)=O)cc1CSc1ccc(S(=O)(=O)N2CCOCC2)cn1	6.0	11.0	/	/	5.8	/
CC(/C=C1\SC(=S)N(NS(=O)(=O)c2ccccc2)C1=O)=C\c1ccccc1	3.6	10.1	78.5*	/	15.0	-9.7
CCOc1cc(-c2cc(-c3ccc(C)cc3)nc(N)c2C#N)ccc1O	14.8	30.3*	19.2	2.0	20.8	5.0
CCOC(=O)c1c(-c2ccc(C)cc2)csc1NC(=O)/C(C#N)=C/c1ccc(O)c(OC)c1	/	/	89.9*	-6.0	/	27.9
COc1ccccc1CC(=O)Nc1ncc(C)s1	3.2	3.6	/	/	2.5	/
Cc1ccc(NC(=O)Cn2nc(-c3ccccc3)nc2-c2ccccc2)c(C)c1	7.6	1.6	-5.5	-6.0	-6.1	-23.9
CCN(CC)c1ccc(C=C2C(=O)OC(c3ccccc3)OC2=O)cc1 (stereo not drawn)	-4.1	-5.8	6.5	0.0	-18.1	-43.4
COc1ccc(CCNC(=O)c2cc(-c3ccccn3)nc3c(Cl)cccc23)cc1OC	3.7	4.5	8.1	88.0*	16.7	-25.0
CN1CCN(c2ccc(Cl)cc2NC(=O)c2ccc(S(=O)(=O)N(C)C)cc2)CC1	-2.6	-1.2	54.9*	0.0	-0.1	7.6
CC(=O)n1c2ccccc2c2ccccc21	2.7	0.3	-12.2	-1.0	4.8	-9.8
O=[N+]([O-])c1cc(Br)c(O)c(C=Nc2ccc(N3CCOCC3)cc2)c1	2.2	16.9	35.4	2.0	26.4	-47.3
O=C(NCC(c1ccccc1Cl)N1CCCC1)C1CCN(C(=O)Nc2ccccc2)CC1 (stereo not drawn)	2.7	1.2	/	/	-3.3	/
Brc1ccc(C2=CC(c3cccs3)n3ncnc3N2)cc1 (stereo not drawn)	150.8*	167.9*	-17.6	-5.0	+	-45.6
Cc1ccc(S(=O)(=O)Nc2cccc3c2O[C@H](CN(C)Cc2ccccc2)[C@@H](C)CN([C@H](C)CO)C3=O)cc1	-6.1	/	/	/	/	/
Cc1c(-n2c(O)c(C3=c4ccccc4=NC3=O)sc2=S)c(=O)n(-c2ccccc2)n1C	1.6	14.3	52.9*	-1.0	16.3	31.7
CCOC(=O)C1(Cc2cccc(OC)c2)CCN(Cc2cccc(OC)c2OC)CC1	7.6	-4.1	5.1	78.0*	5.2	-24.6
CCCOc1ccc(-c2nnc(N)s2)cc1	5.1	-1.2	61.7*	-3.0	6.3	-37.1
COc1ccc(-c2cc(C(=O)NCC3CCCO3)on2)cc1OC (stereo not drawn)	6.9	34.0*	/	/	0.7	/
NC(=O)[C@@H]1CCCN1Cc1c(C(=O)N2CCc3ccccc3C2)nc2ccc(Cl)cn12	35.6*	41.2*	/	/	43.2*	/
O=S(=O)(c1ccc2nc(-c3ccco3)c(-c3ccco3)nc2c1)N1CCOCC1	9.7	20.0	89.5*	8.0	26.0	24.6
CCOc1ccc(Nc2c3ccccc3nc3ccccc23)cc1	1.8	2.4	53.2*	/	3.1	5.9
O=C(NC1CC1)c1ccc2c(c1)S(=O)(=O)c1cc(Cl)ccc1C2=O	-0.1	4.4	/	/	4.2	/
COC(=O)CCC(=O)OC1(C)C(=O)C2=CN(CCN3CCOCC3)C(c3ccc(OC)cc3)=CC2=C(Br)C1=O (stereo not drawn)	15.5	23.8	18.2	/	20.7	-78.7
CCCOc1cccc(C2C(C(=O)c3cccs3)=C(O)C(=O)N2CCN2CCOCC2)c1 (stereo not drawn)	2.8	7.4	/	/	3.5	/
SMILES	GLD-1 RNA inh	BCLXL inh	Mcl1-Noxa inh	Mcl-1 Bim block	MCL1 BIM primary	Mcl1 Bid PPI
Cc1c(C(=O)c2ccc(Cl)cc2[N+](=O)[O-])c2ccccn2c1CCC#N	19.0	2.8	4.4	-4.0	5.0	-12.8
CC1=C(C#N)C(=O)N(C2CCS(=O)(=O)C2)C(=O)/C1=C\c1ccc(C)o1 (stereo not drawn)	-9.9	30.4*	92.7*	/	51.5*	4.5
O=C(Nc1nc2n(n1)C(c1ccccc1)C=C(c1ccccc1)N2)c1ccco1 (stereo not drawn)	12.2	26.6	12.2	-5.0	40.0*	-48.9
COc1ccc2c3c(cccc13)N(C)N=C2C	42.1*	97.3*	87.3*	18.0	87.1*	-46.1
CN(C)N1C(N)=C(C#N)C(c2ccsc2)C2=C1CC(C)(C)CC2=O (stereo not drawn)	3.8	7.6	-19.4	-3.0	3.8	-24.5
CC1CCc2c(sc3ncn(CC(=O)N=Nc4c(O)[nH]c5ccccc45)c(=O)c23)C1 (stereo not drawn)	2.7	0.0	19.9	/	6.5	67.9*
Cn1c(C(=O)OCC(=O)NCc2ccc(F)cc2)cc2occc21	-9.5	1.3	/	/	0.2	/
CCOC(=O)CC(=O)CSc1nc2ccc(C)cc2cc1C#N	83.2*	28.8	42.0	0.0	14.6	-26.6
Nc1cccc(Nc2ccccc2)c1	-72.0	50.1*	2.9	2.0	24.4	-85.0
CN(C)c1cc(NC(=O)CN2CCCC2)c2ccccc2n1	-2.2	1.4	53.9*	/	4.2	37.4
NCCCC[C@H](NC(=O)C1CCNCC1)c1nnc([C@@H](N)CO)o1	-8.3	0.0	16.2	-1.0	-3.1	19.7
CCOC(=O)N1CCN(CC(=O)c2ccc(O)cc2O)CC1	40.8*	6.1	/	/	1.6	/
CC(=O)Nc1nc2n(n1)C(c1ccc(F)cc1)C=C(c1ccccc1)N2 (stereo not drawn)	37.0*	52.1*	12.7	-2.0	46.8*	-26.0
O=C(CCc1nc2ccccc2c(=O)[nH]1)Nc1ccc(F)c([N+](=O)[O-])c1	5.5	30.3*	43.0	-2.0	21.7	-33.1
Cc1cc(C)n(-c2nc3ccccc3s2)n1	2.5	4.9	-2.5	-1.0	2.0	-19.9
CCN1CCN(Cc2c(O)ccc3c2O/C(=C\c2ccc(C)cc2)C3=O)CC1	-0.5	40.2*	5.7	0.0	29.3	-4.6
CCCCn1c(N)c(N(CCOC)C(=O)COC(=O)COc2ccccc2C#N)c(=O)[nH]c1=O	5.8	-0.2	/	/	-8.0	/
COc1cc(OC)cc(C(=O)Nc2ccc(C(=O)Nc3ccccc3OC)cc2)c1	-3.4	/	/	/	/	/
COc1ccccc1N1CCN(C(=O)c2cc(=O)c3c(C)cc(C)cc3o2)CC1	4.2	-0.6	/	/	0.1	/
Cc1ccc(C(=O)NN2CC(O)=C(c3nc(-c4cccc([N+](=O)[O-])c4)cs3)C2=N)cc1	-1.3	8.3	56.4*	4.0	10.1	5.2
